In PubChem BioAssay (Tox21) one finds Potency, outcome and activity change, positive = activation data, which are given here for 23 molecules.

A number with no mark means an inactive call. Results filed as inconclusive are left out. Activity calls are given as the source filed them. Unless noted, calls come from the whole dose curve.

The target of experiment [1] is Thyrotropin receptor (Homo sapiens) (UniProt P16473). Briefly: qHTS assay to identify small molecule agonists of the thyroid stimulating hormone receptor (TSHR) signaling pathway (AID 1224843). Note: nearly all actives have a fitted effect of over 45% in size. Note: potency is the fitted concentration of half-maximal effect. The conditions noted are these: TSHR-HEK293 cells, cAMP HTRF, agonist mode, 30 min; series mostly up to 92.4 µM. Summed up: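 Cell line HEK293 with TSHR; density 800/well. Exposure 30 min RT. Readout HTRF cAMP (cAMP-d2/anti-cAMP-cryptate), 1 h RT before reading.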
Background: qHTS replaces the single test concentration by a dilution series.

Experiment [2] is described as follows: qHTS assay to identify small molecule agonists of the hypoxia (HIF-1) signaling pathway - cell viability counter screen (AID 1224844). Note: nearly all actives have a fitted effect of over 50% in size. Conditions: HRE-bla ME-180 viability, CellTiter-Glo luminescence, 17 h; series mostly up to 76.8 µM. An outline of the steps: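 Tox21 10K compounds were added to HRE-bla ME-180 cells (0.5% dialyzed FBS) and incubated 17 hrs at 37C; ATP-based CellTiter-Glo luminescence then reported cell viability in the same wells.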

Experiment [3] is described as follows: qHTS assay to identify small molecule agonists of H2AX (AID 1224845; active = well fitted activation curve with a large enough effect in the signal ratio in the repeat runs, not every such curve was filed as active; the % refers to the signal ratio). Conditions: CHO-K1 phospho-H2AX Ser139 HTRF, 3 h; series mostly up to 154 µM. Summed up:
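Wild-type CHO-K1 cells plated overnight, then exposed 3 hr at 37C to compounds at 15 concentrations (0.76% DMSO). Lysed, then HTRF anti-pH2AX(S139)-cryptate/anti-H2AX-d2 detection after 24 hr at room temperature; emissions 665 and 620 nm.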

Experiment [4] in a line: qHTS assay to identify small molecule agonists of the hypoxia (HIF-1) signaling pathway (AID 1224846; active = well fitted activation curve with a large enough effect in the signal ratio in the repeat runs, not every such curve was filed as active; the % refers to the signal ratio). Conditions: HRE-bla ME-180 cells, beta-lactamase ratio, 17 h; series mostly up to 76.8 µM. Summed up:
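Steps: seed ME-180 HRE-bla cells (2,000/well, 0.5% dialyzed FBS); incubate 5 hrs at 37C; pin-transfer compounds or DMSO; incubate 17 hrs; add LiveBLAzer B/G substrate CCF4-AM; measure reporter activation by FRET.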

The nature of experiment [5]: qHTS assay to identify small molecule agonists of H2AX - cell viability counter screen (AID 1224847). Note: top concentration of the series differs between compounds; nearly all actives have a fitted effect of over 30% in size. Conditions: CHO-K1 viability, CellTiter-Glo luminescence, 3 h; series mostly up to 154 µM. Summed up: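 Cells plated first: CHO-K1, 1000 per well in 10% FBS medium, incubated overnight at 37C. Then 15-point compound titration added (final DMSO 0.76%) for 3 hr. Finally CellTiter-Glo added and luminescence read.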

The nature of experiment [6]: qHTS RealTime-Glo MT Cell Viability Assay in HepG2 cells - 24 hour (AID 1224867; active = well fitted curve in the direction sought with a large enough effect in the repeat runs; an effect the other way counts as inactive or inconclusive; note: nearly all actives have a fitted effect of over 50% in size). The conditions noted are these: RealTime-Glo luminescence; series mostly up to 76.8 µM. Summed up: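 Compound treatment began 5 h after plating HepG2 cells (600/well) with NanoLuc luciferase and prosubstrate. Plates stayed at 37 C for 40 h; luminescence was captured at six time points, 0 h through 40 h.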

A short description of experiment [7]: qHTS RealTime-Glo MT Cell Viability Assay in HEK293 cells - 32 hour (AID 1224868; active = well fitted curve in the direction sought with a large enough effect in the repeat runs; an effect the other way counts as inactive or inconclusive; note: top concentration of the series differs between compounds; nearly all actives have a fitted effect of over 50% in size). Conditions: RealTime-Glo luminescence; series mostly up to 76.8 µM. An outline of the steps:
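Quantitative high-throughput screen of the Tox21 10K library in HEK293: cells and RealTime-Glo reagents plated together, compound added at 5 h, luminescence monitored through 40 h at 37 C.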

The nature of experiment [8]: A CellTox Green Cytotoxicity Assay to monitor cytotoxicity in HEK293 cells - 0 hour (AID 1224869; active = well fitted curve in the direction sought with a large enough effect in the repeat runs; an effect the other way counts as inactive or inconclusive; note: nearly all actives have a fitted effect of over 50% in size). Conditions: CellTox Green fluorescence; series mostly up to 76.8 µM. An outline of the steps:
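Cytotoxicity was tracked continuously in HEK293 cells by a DNA-binding dye excluded from viable cells. Compounds were transferred in DMSO 5 h after seeding; fluorescence was recorded at intervals up to 40 h.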

Experiment [9] in a line: qHTS assay to identify small molecule antagonists of the estrogen related receptor (ERR) signaling pathway from Tox21 library (AID 1224848; active = well fitted curve in the direction sought with a large enough effect in the repeat runs; an effect the other way counts as inactive or inconclusive; note: nearly all actives have a fitted effect of over 50% in size; note: potency is the fitted concentration of half-maximal effect). The conditions noted are these: ERR reporter cell line, luciferase antagonist mode, 18 h; series mostly up to 92.4 µM. Summed up:
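Screening used an ERR reporter line supplied by NTP, exposed for 18 h at 37 C to library compounds delivered in DMSO. Signal was luciferase luminescence developed with ONE-Glo at room temperature for 30 min.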

The nature of experiment [10]: qHTS assay to identify small molecule agonists of the estrogen related receptor (ERR) signaling pathway from Tox21 library (AID 1224849). Note: nearly all actives have a fitted effect of over 15% in size. The conditions noted are these: ERR reporter cell line, ONE-Glo luciferase, 18 h; at 92.4 µM (top of the series) unless noted. Summed up: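 Agonist signal is luciferase luminescence from an ERR reporter cell line treated 18 h at 37 C with DMSO-dissolved compounds, read 30 min after ONE-Glo addition at room temperature.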
% is set by controls: 0 for no effect and ±100 for the full control effect.

Thyrotropin receptor (Homo sapiens), sequence (P16473 whole entry, looked up): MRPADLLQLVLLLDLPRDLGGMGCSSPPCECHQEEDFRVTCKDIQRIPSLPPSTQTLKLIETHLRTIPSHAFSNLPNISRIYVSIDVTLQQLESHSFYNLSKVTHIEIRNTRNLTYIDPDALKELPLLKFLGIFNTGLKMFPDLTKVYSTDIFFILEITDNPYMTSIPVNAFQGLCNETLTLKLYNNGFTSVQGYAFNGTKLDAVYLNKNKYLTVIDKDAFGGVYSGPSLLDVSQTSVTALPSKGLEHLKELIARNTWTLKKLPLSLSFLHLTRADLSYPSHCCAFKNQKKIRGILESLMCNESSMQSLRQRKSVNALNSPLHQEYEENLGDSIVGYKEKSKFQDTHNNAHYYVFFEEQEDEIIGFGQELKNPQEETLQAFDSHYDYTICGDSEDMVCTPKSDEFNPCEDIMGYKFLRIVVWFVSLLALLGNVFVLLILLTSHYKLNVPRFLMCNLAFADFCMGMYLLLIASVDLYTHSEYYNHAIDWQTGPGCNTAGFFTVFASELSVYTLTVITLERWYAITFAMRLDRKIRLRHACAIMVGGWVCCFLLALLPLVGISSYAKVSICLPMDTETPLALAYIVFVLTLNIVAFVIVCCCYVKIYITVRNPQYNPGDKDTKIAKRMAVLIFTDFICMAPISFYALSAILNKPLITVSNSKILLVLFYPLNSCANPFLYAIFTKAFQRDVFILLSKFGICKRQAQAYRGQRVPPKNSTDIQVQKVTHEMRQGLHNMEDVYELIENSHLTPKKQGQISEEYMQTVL

`CC=C(Cl)Cl`: the Potency result in [1], in experiment [2], in [3], in experiment [5], in experiment [6] and in experiment [7] was “inactive” throughout. For the same molecule, the Potency result in experiment [8] was “inactive”. Besides, the outcome in experiment [4] was inactive.
Consider `C[C@@H](O)[C@H]1C(=O)N2C(C(=O)O)=C([C@H]3CCCO3)S[C@H]12`, for which the Potency entry in experiment [1], in [2], in experiment [3], in [5], in experiment [6] and in [7] was “inactive” throughout. Moreover, the Potency result in experiment [8] was “inactive”. Besides, the outcome in experiment [4] was inactive.
Turning to `CCCCCC#CC(=O)OC`, the Potency result in experiment [1], in experiment [2], in experiment [3], in [5], in [9] and in experiment [6] was “inactive” each time. The Potency result in experiment [8] is “inactive”. Further, in experiment [4], the result was inactive.
For `c1ccc(C[n+]2cccc3ccccc32)cc1`, the Potency result in [1], in experiment [2], in experiment [3], in experiment [5], in experiment [6] and in experiment [7] was “inactive” in each case. Further, the Potency entry in experiment [8] was “inactive”. The result in experiment [4] was inactive. Further, in [9], the Potency is 48.6 µM (active). Besides, in [10], the activity change, positive = activation is -48.3%.
As to `Nc1cccc2c1CN(C1CCC(=O)NC1=O)C2=O` (centres undefined), the Potency entry in experiment [1], in [2], in [3], in [5], in experiment [6] and in experiment [7] was “inactive” each time. In addition, the Potency result in experiment [8] was “inactive”. Moreover, the outcome in experiment [4] was inactive.
Consider `O=c1[nH]c2ccc(Cl)cc2o1`, for which the Potency result in experiment [1], in experiment [2], in [3], in [5], in experiment [6] and in [7] was “inactive” in each case. Also, the Potency result in experiment [8] is “inactive”. Besides, the outcome in experiment [4] was inactive. In addition, the activity change, positive = activation in experiment [10] is 4.04%.
Regarding `C[C@]1(Cn2ccnn2)[C@H](C(=O)O)N2C(=O)C[C@H]2S1(=O)=O`, the Potency result in experiment [1], in [2], in experiment [3], in experiment [5], in experiment [6] and in [7] was “inactive” throughout. Besides, the Potency entry in experiment [8] was “inactive”. In [4], the outcome was inactive.
In the case of `Cc1[nH]cnc1CN1CCc2c(c3ccccc3n2C)C1=O`, the Potency result in [1], in experiment [2], in [3], in experiment [5], in experiment [9] and in experiment [6] was “inactive” throughout. In addition, the Potency result in experiment [7] and in experiment [8] was “inactive” throughout. In experiment [4], the outcome was inactive. Moreover, the activity change, positive = activation in experiment [10] was -18.3% [at 42.5 µM].
As for `CC(C)Nc1cccnc1N1CCN(C(=O)c2cc3cc(NS(C)(=O)=O)ccc3[nH]2)CC1`, the Potency result in [1], in experiment [2], in [3], in experiment [5], in experiment [6] and in [7] was “inactive” each time. Moreover, the Potency entry in [8] was “inactive”. Besides, the result in experiment [4] was inactive. The activity change, positive = activation in experiment [10] is -20.7% [at 42.5 µM].
With `CCCCCCCCCI`, the Potency in experiment [1] was 24.8 µM (active). Further, the Potency result in experiment [2], in experiment [3], in experiment [5], in experiment [9], in experiment [7] and in experiment [8] was “inactive” in each case. Moreover, the result in experiment [4] was inactive. Also, in experiment [10], the activity change, positive = activation is 3.18%.
With `CN(C)CCN1C(=O)c2ccccc2N(C)c2ccccc21`, the Potency result in experiment [1], in experiment [2], in experiment [3], in experiment [5], in experiment [6] and in [7] was “inactive” in each case. Moreover, the Potency entry in experiment [8] is “inactive”. In [4], the result was inactive.
With `C=C(C)CCCC(C)CCO` (centres undefined), the Potency result in [1], in [2], in experiment [3], in [5], in experiment [6] and in experiment [7] was “inactive” each time. Further, in [8], the Potency result was “inactive”. For the same molecule, the outcome in [4] was inactive.
On to `COC(=O)C1=C(C)NC(C)=C(C(=O)O[C@@H]2CCCN(Cc3ccccc3)C2)[C@@H]1c1cccc([N+](=O)[O-])c1`, for which the Potency result in experiment [1], in experiment [2], in [3], in [5], in experiment [6] and in experiment [7] was “inactive” throughout. Further, in experiment [8], the Potency entry was “inactive”. Also, in experiment [4], the result was inactive. Also, in experiment [10], the activity change, positive = activation is -34.6% [at 42.5 µM].
For `O=C=Nc1ccc(Cl)c(Cl)c1`, the Potency result in [1], in experiment [2], in [3], in experiment [5], in experiment [6] and in experiment [7] was “inactive” each time. Also, the Potency result in [8] is “inactive”. Further, the outcome in experiment [4] was inactive. In experiment [9], the Potency was 26.9 µM (active). Also, the activity change, positive = activation in [10] was -41%.
`C=C1CCC2CC1C2(C)C` (centres undefined): the Potency entry in experiment [1], in experiment [2], in [3], in experiment [5], in experiment [6] and in experiment [7] was “inactive” throughout. Moreover, the Potency result in [8] was “inactive”. For the same molecule, the result in [4] was inactive.
`C=COCC(C)C`: the Potency entry in experiment [1], in [2], in [3], in experiment [5], in [9] and in experiment [6] was “inactive” throughout. For the same molecule, the Potency entry in [8] was “inactive”. For the same molecule, the result in experiment [4] was inactive. Further, the activity change, positive = activation in experiment [10] was -0.119%.
Regarding `CCC1(CO)COCOC1`, the Potency entry in [1], in experiment [2], in experiment [3], in [5], in experiment [9] and in [6] was “inactive” throughout. In addition, the Potency result in experiment [7] and in experiment [8] was “inactive” throughout. For the same molecule, the result in experiment [4] was inactive. In addition, the activity change, positive = activation in experiment [10] is 7.78%.
As for `CN1CC(=O)N2[C@H](c3ccc4c(c3)OCO4)c3[nH]c4ccccc4c3C[C@@H]2C1=O`, the Potency result in experiment [1], in experiment [2], in [3], in [5], in experiment [6] and in experiment [7] was “inactive” throughout. Moreover, the Potency entry in experiment [8] is “inactive”. In [4], the outcome was inactive.
Consider `CCC(C)COC(C)=O` (centres undefined), for which the Potency entry in experiment [1], in experiment [2], in [3], in experiment [5], in experiment [6] and in experiment [7] was “inactive” throughout. Also, in experiment [8], the Potency entry is “inactive”. For the same molecule, the result in experiment [4] was inactive. The activity change, positive = activation in experiment [10] was 1.45%.
Consider `CC(CO)CO`, for which the Potency result in experiment [1], in experiment [2], in experiment [3], in experiment [5], in [6] and in experiment [7] was “inactive” throughout. In experiment [8], the Potency entry was “inactive”. Besides, the outcome in experiment [4] was inactive. The activity change, positive = activation in experiment [10] is 0.194%.
As for `CC(CN(C)C)C(C)(O)Cc1ccc(Cl)cc1` (centres undefined), the Potency result in [1], in [2], in [3], in experiment [5], in experiment [9] and in [6] was “inactive” throughout. Also, the Potency result in experiment [7] and in experiment [8] was “inactive” in each case. Moreover, the result in experiment [4] was inactive. Besides, the activity change, positive = activation in experiment [10] is 9.4% [at 42.5 µM].
Consider `O=C1Cc2cc(Cl)ccc2N1`, for which the Potency entry in [1], in [2], in [3], in [5], in experiment [6] and in [7] was “inactive” in each case. In experiment [8], the Potency result was “inactive”. Moreover, the outcome in experiment [4] was inactive. For the same molecule, in experiment [10], the activity change, positive = activation was 0.547% [at 42.5 µM].
For `N#CCc1ccc(Cl)cc1Cl`, the Potency result in experiment [1], in experiment [2], in experiment [3], in [5], in experiment [9] and in experiment [6] was “inactive” each time. For the same molecule, the Potency entry in [7] and in [8] was “inactive” each time. For the same molecule, the outcome in [4] was inactive. In addition, the activity change, positive = activation in experiment [10] is 0.109%.
